Results reported in PubChem BioAssay (NCATS).
Inconclusive results are not listed. Active and inactive are the calls of the source. Calls come from the whole dose curve; as a rule, active = well fitted curve in the direction sought with a large enough effect; inconclusive = small, poorly fitted or top-dose-only effect, or another doubt; inactive = no such curve, though single readings can be large; an effect the other way counts as inactive or inconclusive.

Columns and labels:
[1] = qHTS for differential inhibitors of proliferation of Plasmodium falciparum line GB4 (AID 1816); details: Potency: Plasmodium falciparum GB4 proliferation inhibition;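 note: potency is the fitted concentration of half-maximal effect; parasite growth measured after 72 h incubation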
[2] = qHTS for differential inhibitors of proliferation of Plasmodium falciparum line 3D7 (AID 1876); note: potency is the fitted concentration of half-maximal effect
[3] = qHTS for differential inhibitors of proliferation of Plasmodium falciparum line D10 (AID 1877);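 note: potency is the fitted concentration of half-maximal effect; parasites grown with compound for 72 h before DNA staining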
[4] = qHTS for differential inhibitors of proliferation of Plasmodium falciparum line Dd2 (AID 1882); details: Potency: Plasmodium falciparum Dd2 proliferation inhibition; note: series mostly up to about 29 µM; nearly all actives have a fitted effect of over 65% in size
In short: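 Dd2-infected erythrocytes (0.3% parasitemia, 2.5% hematocrit final) incubated with compound 72 h at 37 C, 5% CO2; lysed with saponin/Triton buffer containing SYBR Green I, incubated overnight in the dark, then read by fluorescence (485/535 nm). Normalized to 0.29 uM artemisinin and DMSO.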

[5] = qHTS for differential inhibitors of proliferation of Plasmodium falciparum line W2 (AID 1883); details: Potency: Plasmodium falciparum W2 proliferation inhibition;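 note: potency is the fitted concentration of half-maximal effect; parasites grown with compound for 72 h before lysis and staining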
[6] = qHTS for differential inhibitors of proliferation of Plasmodium falciparum line HB3 (AID 1886); details: Potency: Plasmodium falciparum HB3 proliferation inhibition;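 note: potency is the fitted concentration of half-maximal effect; parasites grown with compound for 72 h before SYBR Green readout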
[7] = biological target: Ferritin light chain (Equus caballus) (UniProt P02791); experiment: qHTS Validation Assay for Identification of Novel General Anesthetics (AID 2323); note: series mostly up to about 77 µM
Sequence of Ferritin light chain (Equus caballus) (P02791 2-175 limits assumed): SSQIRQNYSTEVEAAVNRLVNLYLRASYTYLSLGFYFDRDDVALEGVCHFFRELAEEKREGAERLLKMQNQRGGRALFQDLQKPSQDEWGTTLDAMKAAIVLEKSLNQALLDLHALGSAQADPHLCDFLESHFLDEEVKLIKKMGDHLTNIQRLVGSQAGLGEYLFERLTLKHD
In short: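 Competitive displacement of profluorescent 1-aminoanthracene (1-AMA, 50% saturated solution in PBS) from 10 uM horse-spleen apoferritin. Compounds incubated 10 min at room temperature; fluorescence read at 380 nm excitation/535 nm emission, normalized to free 1-AMA and complex, fitted with four-parameter Hill equation.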

[8] = biological target: ATP-dependent DNA helicase Q1 (Homo sapiens) (UniProt P46063); experiment: qHTS Validation Assay for Inhibitors of RecQ-Like Dna Helicase 1 (RECQ1) (AID 2353)
Sequence of ATP-dependent DNA helicase Q1 (Homo sapiens) (P46063 whole entry, looked up): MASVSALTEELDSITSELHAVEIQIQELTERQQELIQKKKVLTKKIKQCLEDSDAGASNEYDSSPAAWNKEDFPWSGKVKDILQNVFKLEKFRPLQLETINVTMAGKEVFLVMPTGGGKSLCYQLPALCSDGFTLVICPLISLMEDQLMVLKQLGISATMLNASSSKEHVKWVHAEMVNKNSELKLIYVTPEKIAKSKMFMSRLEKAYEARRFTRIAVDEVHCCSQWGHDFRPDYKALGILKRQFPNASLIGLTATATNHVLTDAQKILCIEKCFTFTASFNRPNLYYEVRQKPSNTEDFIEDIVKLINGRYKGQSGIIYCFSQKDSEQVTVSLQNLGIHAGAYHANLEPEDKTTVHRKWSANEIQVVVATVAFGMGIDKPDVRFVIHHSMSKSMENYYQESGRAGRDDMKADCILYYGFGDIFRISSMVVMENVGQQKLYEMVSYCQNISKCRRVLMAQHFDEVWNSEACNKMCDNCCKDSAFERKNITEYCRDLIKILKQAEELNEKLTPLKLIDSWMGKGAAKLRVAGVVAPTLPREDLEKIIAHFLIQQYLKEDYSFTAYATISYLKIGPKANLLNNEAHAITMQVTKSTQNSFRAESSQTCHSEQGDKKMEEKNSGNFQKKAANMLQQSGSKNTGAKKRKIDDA
In short: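 50 nM RECQ1T1 preincubated 15 min with compound in Tris pH 8.0 buffer with MgCl2, DTT, Tween-20 and 2.5 ug/ml poly(dI-dC); started with 200 nM TAMRA/BHQ-2 forked duplex and 2 mM ATP. Unwinding read as fluorescence (525/598 nm), two reads 2 h apart.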

[9] = biological target: RecQ-like DNA helicase BLM (Homo sapiens) (UniProt P54132); experiment: qHTS Validation Assay for Inhibitors of Bloom's syndrome helicase (BLM) (AID 2364)
Sequence of RecQ-like DNA helicase BLM (Homo sapiens) (P54132 whole entry, looked up): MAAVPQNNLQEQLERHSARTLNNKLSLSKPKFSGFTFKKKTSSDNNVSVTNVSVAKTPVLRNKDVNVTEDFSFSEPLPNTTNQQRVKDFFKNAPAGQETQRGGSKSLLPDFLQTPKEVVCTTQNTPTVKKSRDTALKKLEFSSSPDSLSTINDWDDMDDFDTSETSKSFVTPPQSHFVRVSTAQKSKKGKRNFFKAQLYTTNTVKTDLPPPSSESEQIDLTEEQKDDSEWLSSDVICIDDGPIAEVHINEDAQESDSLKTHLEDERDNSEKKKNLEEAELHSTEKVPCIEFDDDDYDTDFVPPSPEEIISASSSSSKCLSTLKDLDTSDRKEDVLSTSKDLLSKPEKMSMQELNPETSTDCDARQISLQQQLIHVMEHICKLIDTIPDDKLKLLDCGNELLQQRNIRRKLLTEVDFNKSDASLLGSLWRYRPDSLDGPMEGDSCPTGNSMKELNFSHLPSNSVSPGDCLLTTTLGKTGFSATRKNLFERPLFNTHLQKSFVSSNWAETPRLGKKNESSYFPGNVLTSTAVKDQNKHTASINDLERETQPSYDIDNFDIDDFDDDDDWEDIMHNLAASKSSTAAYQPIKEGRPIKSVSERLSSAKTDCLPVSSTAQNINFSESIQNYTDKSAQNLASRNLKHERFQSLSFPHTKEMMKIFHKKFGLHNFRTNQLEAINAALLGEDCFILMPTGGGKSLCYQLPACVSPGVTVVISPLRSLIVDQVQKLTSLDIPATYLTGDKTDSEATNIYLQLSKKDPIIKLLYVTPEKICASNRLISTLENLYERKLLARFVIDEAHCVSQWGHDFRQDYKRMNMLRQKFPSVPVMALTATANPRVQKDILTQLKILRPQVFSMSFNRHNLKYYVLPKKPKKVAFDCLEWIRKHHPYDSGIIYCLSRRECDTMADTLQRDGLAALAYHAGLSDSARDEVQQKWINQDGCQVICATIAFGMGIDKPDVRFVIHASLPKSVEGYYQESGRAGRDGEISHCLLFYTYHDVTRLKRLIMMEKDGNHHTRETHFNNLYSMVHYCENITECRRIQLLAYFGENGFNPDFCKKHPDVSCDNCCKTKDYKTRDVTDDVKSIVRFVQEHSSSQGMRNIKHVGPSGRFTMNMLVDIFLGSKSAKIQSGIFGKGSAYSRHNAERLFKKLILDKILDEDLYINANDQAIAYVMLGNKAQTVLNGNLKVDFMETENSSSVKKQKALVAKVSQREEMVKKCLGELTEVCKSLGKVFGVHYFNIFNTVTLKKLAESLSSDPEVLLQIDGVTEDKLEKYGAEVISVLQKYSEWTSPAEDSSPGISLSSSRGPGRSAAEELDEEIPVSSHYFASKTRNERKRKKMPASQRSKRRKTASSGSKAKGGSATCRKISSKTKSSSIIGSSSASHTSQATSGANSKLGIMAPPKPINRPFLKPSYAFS
In short: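 BLM 50 nM in 25 mM Tris-HCl pH 8.0, 5 mM NaCl, 2 mM MgCl2, 1 mM DTT, 0.01% Tween-20, 2.5 ug/ml poly(dI-dC); 15 min cpd preinc, RT. Start: 200 nM forked DNA + 2 mM ATP (final). TAMRA read, 2 reads 2 h apart.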

[10] = Validation screen for small molecules that induce DNA re-replication in MCF 10A normal breast cells (AID 463097); note: nearly all actives have a fitted effect of over 60% in size
In short: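 Readout: Hoechst nuclear fluorescence intensity, 405 ex / 500-530 em, by scanning plate imager; re-replication scored as increase in nuclei with elevated DNA content. Cells exposed to compound 48 hr, 37 C, 5% CO2 beforehand.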

[11] = Quantitative high throughput screen for delayed death inhibitors of the malarial parasite plastid, 96 hour incubation (AID 488745); note: potency is the fitted concentration of half-maximal effect; nearly all actives have a fitted effect of over 70% in size
In short: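 Luciferase-expressing P. falciparum in erythrocytes (2% hematocrit, 0.1% parasitemia) incubated with compound for 96 h at 37 C, 5% CO2, in RPMI 1640 with 0.5% Albumax. Growth inhibition read as decreased luminescence.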

[12] = Quantitative high throughput screen for delayed death inhibitors of the malarial parasite plastid, 48 hour incubation (AID 488752); note: potency is the fitted concentration of half-maximal effect; nearly all actives have a fitted effect of over 65% in size
In short: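 Erythrocytes infected with firefly luciferase-expressing P. falciparum (2% hematocrit, 0.1% parasitemia) cultured with compound for 48 h at 37 C, 5% CO2, in RPMI 1640/0.5% Albumax. Growth inhibition read as loss of luminescence.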

[13] = biological target: M-phase phosphoprotein 8 (Homo sapiens) (UniProt Q99549); experiment: qHTS Validation Assay for Inhibitors for MPP8 Chromodomain Interactions with Methylated Histone Tails (AID 488949);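 note: AlphaScreen signal from MPP8 chromodomain bound to biotinylated H3K9me3 peptide; top concentration of the series differs between compounds; nearly all actives have a fitted effect of over 55% in size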
Sequence of M-phase phosphoprotein 8 (Homo sapiens) (Q99549 whole entry, looked up): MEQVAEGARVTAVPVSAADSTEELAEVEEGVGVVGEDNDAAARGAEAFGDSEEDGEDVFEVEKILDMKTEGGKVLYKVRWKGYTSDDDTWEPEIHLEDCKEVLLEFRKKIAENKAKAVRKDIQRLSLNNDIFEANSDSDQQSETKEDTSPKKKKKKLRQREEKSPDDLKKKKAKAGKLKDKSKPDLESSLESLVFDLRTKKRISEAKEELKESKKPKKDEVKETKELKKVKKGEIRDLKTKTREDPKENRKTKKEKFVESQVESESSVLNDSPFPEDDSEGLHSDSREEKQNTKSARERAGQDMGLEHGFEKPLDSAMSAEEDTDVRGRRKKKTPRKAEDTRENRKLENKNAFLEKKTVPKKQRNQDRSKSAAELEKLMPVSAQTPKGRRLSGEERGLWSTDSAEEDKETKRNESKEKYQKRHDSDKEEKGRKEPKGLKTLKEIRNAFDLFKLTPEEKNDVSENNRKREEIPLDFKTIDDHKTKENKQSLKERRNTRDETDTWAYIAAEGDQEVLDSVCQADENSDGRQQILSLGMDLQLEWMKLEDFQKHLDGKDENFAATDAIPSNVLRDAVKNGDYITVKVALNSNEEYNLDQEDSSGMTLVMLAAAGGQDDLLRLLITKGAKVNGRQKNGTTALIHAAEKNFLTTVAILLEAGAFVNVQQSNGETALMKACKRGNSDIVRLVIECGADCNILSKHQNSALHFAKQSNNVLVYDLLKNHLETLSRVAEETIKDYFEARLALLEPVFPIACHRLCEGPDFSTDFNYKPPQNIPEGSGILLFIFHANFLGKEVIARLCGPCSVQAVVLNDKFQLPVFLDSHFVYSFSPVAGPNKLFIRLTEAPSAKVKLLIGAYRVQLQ
In short: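 MPP8 (50 nM) was preincubated with biotinylated H3(1-18)K9me3 peptide (50 nM) in PBS pH 7.4, 0.01% Tween-20 for 30 min at room temperature, then with compounds for 30 min; binding was detected by AlphaScreen.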

[14] = biological target: Transient receptor potential cation channel subfamily V member 1 (Homo sapiens) (UniProt Q8NER1); experiment: HTS Assay for Compounds that Act as Enhancers of the Vanilloid Receptor 1 (AID 488979)
Sequence of Transient receptor potential cation channel subfamily V member 1 (Homo sapiens) (Q8NER1 whole entry, looked up): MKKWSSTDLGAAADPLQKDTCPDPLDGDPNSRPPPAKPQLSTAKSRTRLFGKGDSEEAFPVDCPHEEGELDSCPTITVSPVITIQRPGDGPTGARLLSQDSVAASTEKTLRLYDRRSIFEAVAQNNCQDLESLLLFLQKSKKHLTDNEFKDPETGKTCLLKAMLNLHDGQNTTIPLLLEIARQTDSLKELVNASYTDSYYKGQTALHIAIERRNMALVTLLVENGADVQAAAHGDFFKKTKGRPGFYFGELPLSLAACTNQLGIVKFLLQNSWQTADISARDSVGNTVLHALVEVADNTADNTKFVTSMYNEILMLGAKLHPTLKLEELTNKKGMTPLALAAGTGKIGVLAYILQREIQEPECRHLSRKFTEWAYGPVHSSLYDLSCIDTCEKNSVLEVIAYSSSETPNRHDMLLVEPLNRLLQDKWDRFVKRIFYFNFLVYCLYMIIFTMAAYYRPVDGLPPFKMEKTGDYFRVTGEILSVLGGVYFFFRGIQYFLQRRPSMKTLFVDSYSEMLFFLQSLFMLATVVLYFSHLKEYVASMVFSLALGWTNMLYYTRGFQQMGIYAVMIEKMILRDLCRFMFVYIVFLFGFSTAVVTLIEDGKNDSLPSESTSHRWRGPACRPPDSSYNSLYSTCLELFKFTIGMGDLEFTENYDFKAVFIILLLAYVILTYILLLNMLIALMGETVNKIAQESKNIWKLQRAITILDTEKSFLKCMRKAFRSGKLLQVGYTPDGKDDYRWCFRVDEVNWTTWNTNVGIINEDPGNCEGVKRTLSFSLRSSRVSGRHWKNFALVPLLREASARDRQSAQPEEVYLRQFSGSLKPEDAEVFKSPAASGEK
In short: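 TRPV1-expressing cells loaded with Fluo-8 calcium dye; compounds added and calcium influx read kinetically for 3 min (agonist phase), then capsaicin at EC20 added and read 2 min more for enhancement. Fluorescence ex 480/em 520 nm.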

[15] = biological target: Galactokinase (Homo sapiens) (UniProt P51570); experiment: qHTS Validation Assay for Inhibitors of Human Galactokinase (GALK) (AID 493189)
Sequence of Galactokinase (Homo sapiens) (P51570 whole entry, looked up): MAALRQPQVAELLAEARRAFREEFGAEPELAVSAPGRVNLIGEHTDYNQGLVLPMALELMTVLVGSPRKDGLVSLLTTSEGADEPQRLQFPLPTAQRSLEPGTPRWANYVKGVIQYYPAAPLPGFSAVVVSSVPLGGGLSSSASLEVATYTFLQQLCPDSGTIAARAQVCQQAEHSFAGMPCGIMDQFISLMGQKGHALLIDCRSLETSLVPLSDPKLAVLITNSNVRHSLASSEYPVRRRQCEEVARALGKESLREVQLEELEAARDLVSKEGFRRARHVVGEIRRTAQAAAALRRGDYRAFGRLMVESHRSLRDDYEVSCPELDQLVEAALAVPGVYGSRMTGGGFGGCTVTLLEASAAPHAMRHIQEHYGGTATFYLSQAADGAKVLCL
In short: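 GALK (5 nM) with 35 uM ATP and 100 uM galactose in HEPES pH8.0, MgCl2, NaCl, DTT, BSA; 1 h at room temperature. Residual ATP read by Kinase-Glo Plus luminescence after 10 min.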

[16] = Validation screen for small molecules that induce DNA re-replication in SW480 colon adenocarcinoma cells (AID 504364)
In short: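 SW480 cells (250/well) exposed 48 h at 37 C, 5% CO2, then Hoechst-stained 40 min. Nuclear DNA content imaged by fluorescence scanning (405 nm excitation, 500-530 nm emission); re-replication scored as increased nuclei with elevated intensity.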

[17] = biological target: DNA dC->dU-editing enzyme APOBEC-3G (Homo sapiens) (UniProt Q9HC16); experiment: qHTS for inhibitors of Vif-A3G interactions: Validation (AID 588379)
Sequence of DNA dC->dU-editing enzyme APOBEC-3G (Homo sapiens) (Q9HC16 whole entry, looked up): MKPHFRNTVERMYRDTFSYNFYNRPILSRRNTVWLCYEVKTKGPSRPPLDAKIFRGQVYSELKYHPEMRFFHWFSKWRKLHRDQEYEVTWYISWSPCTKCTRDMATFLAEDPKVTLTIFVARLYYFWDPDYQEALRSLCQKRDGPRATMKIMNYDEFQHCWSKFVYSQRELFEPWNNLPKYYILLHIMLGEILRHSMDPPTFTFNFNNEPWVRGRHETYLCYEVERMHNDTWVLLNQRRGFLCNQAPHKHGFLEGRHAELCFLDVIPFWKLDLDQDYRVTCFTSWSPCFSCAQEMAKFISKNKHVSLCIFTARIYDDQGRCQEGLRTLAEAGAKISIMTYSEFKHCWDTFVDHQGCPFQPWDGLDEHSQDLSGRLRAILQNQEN
In short: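 HeLa cells stably expressing Vif and A3G-eYFP, 700 cells/well, incubated overnight at 37 deg C, then exposed to compound overnight at 37 deg C. Inhibition of Vif-mediated degradation read as increased yellow fluorescence (Ex 488/Em 500-530) by laser-scanning cytometry.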

[18] = tested on: Zika virus NS2B-NS3 protease; experiment: Primary screen GU AMC qHTS for Zika virus inhibitors (AID 1347154); note: nearly all actives have a fitted effect of over 70% in size
In short: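 Unlinked Zika NS2B hydrophilic domain/NS3 protease domain noncovalent complex (25 nM final) in 10 mM Tris-HCl pH 8.0, 0.01% Tween 20, with AMC peptide substrate. Fluorescence (ex 340, em 450 nm) change over 15 min, room temperature; percent inhibition fitted to 4-parameter Hill equation.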

[19] = Primary qHTS for small molecule stabilizers of the endoplasmic reticulum resident proteome: Secreted ER Calcium Modulated Protein (SERCaMP) assay (AID 1508630)
In short: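 GLuc-SERCaMP-expressing SH-SY5Y cells, pretreated 16 h with compound, are challenged with thapsigargin to empty ER calcium stores; after 4 h, coelenterazine is added directly to the medium and luminescence is imaged.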

Measured: Potency

COc1[nH]c2ccc(F)cc2c1C(=O)OCC1CCN(CCNS(C)(=O)=O)CC1
active: [1] 6.31 µM | [2] 7.08 µM | [3] 7.08 µM | [5] 10 µM | [6] 5.01 µM | [11] 14.7 µM | [12] 11.7 µM
inactive: all other assays above
